An excerpt weighted towards active compounds, which were near 3.3% of everything screened.
HCV inhibitor – blocks hepatitis C virus; Huh7.5.1 HCVcc-Cre infection, luciferase reporter, 44 h; Potency, µM (highest dose often 41.8 µM), inactives show at the highest dose activity change, negative = inhibition, actives largely listed as inhibitors; actives 3.4% (n = 340,000); active = well fitted inhibition curve with a large enough effect; inconclusive = small, poorly fitted or top-dose-only effect, or another doubt; inactive = no such curve, though single readings can be large or run the other way
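Whole-lifecycle infectious HCVcc-Cre system; cells 1,000/well, compound then virus (~0.5 moi) added 4 h after plating, 44 h culture. Luciferase read 15 sec following 15 min substrate incubation, room temp.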
Vaccinia Venus – vaccinia inhibition (Venus reporter); Vaccinia virus Venus reporter expression, fluorescence; Potency, µM (highest dose often 36.5 µM), without a hit: top-dose activity change, negative = inhibition, most hits filed as inhibitors; actives 0.46% (n = 330,000); AID 720580; calls by dose curve; tested in A549 cells; note: nearly all actives have a fitted effect of over 30% in size
Vaccinia mCherry – inhibitors of vaccinia virus infection (mCherry reporter signal). actives 0.63% (n = 310,000). Potency, µM (top dose mostly 36.5 µM), for inactives: top-dose activity change, negative = inhibition, most hits filed as inhibitors. AID 720579. Vaccinia virus mCherry reporter infection, fluorescence; calls by dose curve; tested in A549 cells; note: nearly all actives have a fitted effect of over 35% in size
* marks the source's active call; other numbers are inactive results; i = inactive; ? = inconclusive; . = no result given; ! = not confirmed by another sample; [ ] = another dose, or the depositor's remark. % is set by controls: 0 for no effect and ±100 for the full control effect; potency is the fitted concentration of half-maximal effect.

SMILES	HCV inhibitor	Vaccinia Venus	Vaccinia mCherry
CCCCCCN(CCCCCC)c1ccc(/C=C/c2ccnc3ccccc23)cc1	.	37.2%	37.8%
C=CC[C@@H](CC(=O)N(CCO)Cc1ccccc1)C(=O)N[C@@H](COC(=O)[C@H](CC=C)CC(=O)OC(C)(C)C)Cc1c[nH]c2ccccc12	?	11.2µM*	?
COc1ccc(-n2ncc(C(=O)NCc3cccs3)c2C2CCN(C(=O)OC(C)(C)C)CC2)cc1	.	-11.5%	-5.1%
C[C@H]1CN([C@@H](C)CO)C(=O)c2cc(NC(=O)Cc3ccccc3)ccc2O[C@H]1CN(C)Cc1ccccc1	6.2%	-20.4%	-14.4%
Cc1ccc(C)c(S(=O)(=O)N2CCN(C(=O)C3CCN(c4ncnc5sc(C)c(C)c45)CC3)CC2)c1	11.2µM*	-18.6%	-1.9%
CCOc1ccc(NC(=O)Cn2c(=O)n(CCCCCC(=O)NCc3ccccc3)c(=O)c3sccc32)cc1	.	-8.9%	-8.3%
CCCCNC(=O)c1cc2c(-c3ccc(Cl)cc3)nn(C)c2s1	-17.3%	-7.1%	i
Cc1ccc(S(=O)(=O)/N=C2\C(=O)c3ccccc3C([O-])=C2n2cc[n+](CCC(C)C)c2)cc1	17.8µM*	?	?
CCn1c(C)nc2cc(C(=O)N/N=C/c3ccc(O)c(O)c3O)ccc21	-14.1%	0.9%	-11.7%
CC1CN(CCC(=O)NCc2ccc3ncccc3c2)Cc2cc(Cl)ccc2O1 (stereo not drawn)	.	7.6%	-7.7%
COc1ccccc1Nc1nc(-c2c(C)nc3ncccn23)cs1	11.2µM*	-29.0%	?
CCc1nnc(NC(=O)c2ccc(S(=O)(=O)N3CCCC(C)C3)cc2)s1 (stereo not drawn)	-3.2%	8.6%	-5.3%
c1ccc(CCNc2ccnc3cc4ccccc4cc23)cc1	6.31µM*	?	?
CN(C)S(=O)(=O)c1cccc(NC(=O)c2cccc(S(=O)(=O)N3CCCCCC3)c2)c1	7.94µM*	?	-26.7%
COc1ccc(-c2cc(C(F)(F)F)nc(S(=O)(=O)CCCC(=O)Nc3cccc(O)c3)n2)cc1OC	11.2µM*	-16.4%	?
Cc1ccc(-c2nn(-c3ccccc3)cc2CNCc2ccccc2)cc1	11.2µM*	?	?
CCOC(=O)c1c(NC(=O)C(NCCN(C)C)c2ccccc2)sc2c1CCCC2 (stereo not drawn)	0.891µM*	-21.9%	?
Cc1cc(C)n(Cc2cccc(C(=O)NCC3Cc4cccc(-c5ncccn5)c4O3)c2)n1 (stereo not drawn)	.	-3.7%	-5.6%
Cc1cc(C)c2cc(C#N)c(N3CCCN(C(=S)NCCCN(C)C)CC3)nc2c1	11.2µM*	-27.6%	i
Fc1cccc(/C=C2\CCCC3=C2NC(=S)NC3c2cccc(F)c2)c1 (stereo not drawn)	8.91µM*	.	.
Cc1ccc2cc(C#N)c(N3CCCN(C(=O)c4cnccn4)CC3)nc2c1	24.2%	2.7%	-19.4%
Cc1ccc(Oc2c(C(F)(F)F)oc3cc(OCC(=O)NC4CCCCC4)ccc3c2=O)cc1	.	-12.5%	-24.0%
Cc1ccc(-n2nc(CO)c(C(=O)NCc3cccnc3)n2)cc1C	.	-14.7%	-26.6%
Cc1sc(NC(=O)c2ccco2)c(C(c2cccnc2)N2CCN(c3ccc(F)cc3)CC2)c1C (stereo not drawn)	11.2µM*	-21.8%	-0.5%
COc1ccc(-c2cc(C)no2)cc1S(=O)(=O)N1CCN(C(=O)c2ccco2)CC1	-21.3%	.	.
SMILES	HCV inhibitor	Vaccinia Venus	Vaccinia mCherry
O=C(O)CCC(=O)NC(c1ccccc1)c1ccccc1	17.6%	-9.5%	-9.4%
Cc1cc(Nc2ccccc2)n(-c2nc3ccccc3[nH]2)n1	5.01µM*	?	.
Cc1ccc(-c2csc(N(CCCN3CCOCC3)C(=O)c3ccco3)n2)cc1	11.2µM*	-13.7%	-23.1%
O=S(=O)(c1cccc2cccnc12)N1CCCCC1	26.6%	-5.6%	-12.7%
COc1cc(S(=O)(=O)N2CCC(O)(c3cccc(C(F)(F)F)c3)CC2)ccc1-n1cnnn1	1.58µM*!	-26.6%	-9.1%
Cc1cccc(N2CCN(CCCNC(=O)c3ccc(NC(=O)C4=CSCCO4)cc3)CC2C)c1 (stereo not drawn)	11.2µM*	-23.6%	i
COCCN1CCN(C(=O)c2cnn(-c3ncc4c(n3)-c3ccc(OC)cc3CC4)c2C2CC2)CC1	.	-12.3%	-20.5%
COC(=O)[C@]1(C)N[C@H](c2ccc(-c3ccccc3)cc2)[C@@H]2C(=O)N(C)C(=O)[C@@H]21	-8.6%	-14.2%	-7.2%
O=C1c2cccnc2-c2ncccc21	15.4%	-14.7%	-19.1%
CCn1cc(C(=O)N2CCN(c3cccc(C)c3)C(C)C2)c(=O)c2cc(S(=O)(=O)N3CCOCC3)ccc21 (stereo not drawn)	.	0.4%	i
Cc1ccc(OCC(=O)Nc2ccc(S(=O)(=O)Nc3ncccn3)cc2)c(C(C)(C)C)c1	.	13.1%	-9.6%
COc1cccc(C2CC(=O)Nc3cc4c(cc32)OCO4)c1OC(C)C (stereo not drawn)	.	-29.6%	?
Cc1cc(C(=O)Nc2ccccc2-c2nc(CNC(=O)C3(C)CCCCC3)c(C)o2)c(C)o1	.	2.0%	-7.6%
C=CC[C@H](CC(=O)N(CCO)Cc1ccccc1)C(=O)N[C@H](COC(=O)[C@@H](CC=C)Cc1ccc(F)cc1)Cc1c[nH]c2ccccc12	?	?	i
CC(OC(=O)Cc1c[nH]c2ccccc12)C(=O)NC1CCCCC1C (stereo not drawn)	0.1%	.	.
Cc1sc(NC(=O)c2ccco2)c(C(c2ccccc2)N2CCC(C)CC2)c1C (stereo not drawn)	?	-3.7%	-10.3%
C=C1C(=O)[C@@]23[C@H](O)C[C@@H]4C(C)(C)CC[C@H](O)[C@]4(C)[C@@H]2C[C@H](O)[C@@H]1[C@H]3O	2.2%	4.47µM*	?
CC(=O)c1cc(-c2ccccc2)n(CC(=O)NC2CCCCCC2)c1C	.	-14.7%	-23.3%
CC(C)CN(CCCNC(=O)CN1N=C(c2ccccc2)CCC1=O)CC(C)C	.	-8.3%	-5.0%
COC(=O)C1CCCCN1Cc1ccc2c(c1)CN(C1CCSCC1)CCO2 (stereo not drawn)	.	-6.0%	-5.7%
CCOc1ccccc1Nc1cc(-c2ccccc2)nc(C)n1	.	-5.0%	-4.7%
Cc1cccc(CSCc2ccc(C(=O)NCCc3ccccc3)o2)c1	.	-3.6%	1.7%
CN(C)CCNc1cc(N2CCN(C)CC2)ncn1	.	-11.4%	-20.5%
COc1ccc(COn2nnc3ccc(S(=O)(=O)N4CCOCC4)cc32)cc1F	10µM*	?	?
O=C(NCc1ccccn1)c1ccc(NS(=O)(=O)c2cccc(Cl)c2)cc1	20.9%	-11.6%	i
SMILES	HCV inhibitor	Vaccinia Venus	Vaccinia mCherry
Cc1c(C(=O)NCCCN2CCCC2=O)oc2ccc(S(=O)(=O)N3CCOCC3)cc12	1.6%	.	.
C=CCn1c(O)c2ccc(C(=O)N=NC(=O)c3ccc(F)cc3)cc2c1O	1.7%	2.4%	-7.8%
COc1ccc(NC(=O)CN(C)C(=O)c2cccc(S(=O)(=O)N3CCN(Cc4ccccc4)CC3)c2)cc1	?	-17.0%	-3.0%
CCC(C)Oc1ccc(C(=O)Nc2ccc(CN3CCOCC3)cc2)cc1 (stereo not drawn)	25.1µM*	.	.
COc1cc(C(=O)/C=C/c2cccnc2)ccc1O	6.5%	8.91µM*	3.55µM*
Cc1cccc(NC(=O)c2c([N+](=O)[O-])c(C(C)(C)C)nn2C)c1	-1.6%	-17.5%	-21.9%
COc1ccc(/C=C/c2nccc3ccccc23)cc1OC	.	-15.5%	-22.3%
CCN1CCN(Cc2ccc(NC(=O)c3ccc(C)c(NC(=O)c4cccc(-c5cn[nH]c(=O)c5)c4)c3)cc2C(F)(F)F)CC1	?	7.08µM*	?
COc1ccc(OC)c(CN2CCCC(n3cc(C(=O)N4CCCCC4)nn3)C2)c1 (stereo not drawn)	.	-15.0%	-10.1%
O=C(Cc1ccccc1)Nc1nc(-c2cccc([N+](=O)[O-])c2)cs1	4.8%	-2.0%	-11.5%
Cc1nn(C)c(Cl)c1CN1CCOc2ccc(CN3CCC(Oc4cccnc4)CC3)cc2C1	.	-19.4%	-20.0%
O=S(=O)(Nc1ccc2cn[nH]c2c1)c1ccc(C(F)(F)F)cc1	22.0%	.	.
CC(=O)c1ccc(NC(=O)c2cnn3c2NC(=C2CC2)C=C3C(F)F)cc1	.	-15.7%	-5.4%
COc1ccc(-c2oc(=O)c3cc(OC)c(OC)cc3c2C#CCCO)cc1	3.16µM*	-16.5%	-23.0%

Bioassay records (PubChem BioAssay)
